Laboratory results published in PubChem BioAssay (NCI).
About 79,000 compounds went through this panel and 15% of them were active in at least one assay; those are over-represented in the sample as a whole. Rule as the data show it: active = growth inhibition above about 70%; inactive = the rest.

Experiments:
[1] = NCI Yeast Anticancer Drug Screen. Data for the rad50 strain (AID 155);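 also: 0% = growth of vehicle-only cultures of the same strain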; conditions: S. cerevisiae rad50 strain growth inhibition; at 50.0 µM; hits give high values
Method in brief: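 Vehicle-treated cultures provide the reference for the growth inhibition reported for compound-exposed, repair-deficient yeast.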

[2] = NCI Yeast Anticancer Drug Screen. Data for the mec2-1 strain (AID 157); conditions: S. cerevisiae mec2-1 strain, at 50.0 µM, hits give high values
Method in brief: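 Compounds were applied to mec2-1 yeast cells. Their growth was then compared with that of vehicle-treated cultures to give growth inhibition.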

[3] = NCI Yeast Anticancer Drug Screen. Data for the sgs1 mgt1 strain (AID 161);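 also: 0% = growth of cultures given vehicle only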; conditions: S. cerevisiae sgs1 mgt1 strain, at 50.0 µM, hits give high values
Method in brief: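 Yeast cells carrying a defined DNA-repair defect were exposed to test compounds. Growth inhibition was measured relative to vehicle-treated controls.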

[4] = NCI Yeast Anticancer Drug Screen. Data for the cln2 rad14 strain (AID 165);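 also: 0% = growth equal to vehicle treated cultures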; conditions: S. cerevisiae cln2 rad14 strain, at 50.0 µM, hits give high values
Method in brief: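 Strain: cln2 rad14 yeast, altered in cell cycle control and DNA damage repair. Read-out: growth inhibition vs vehicle.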

[5] = NCI Yeast Anticancer Drug Screen. Data for the bub3 strain (AID 167); conditions: S. cerevisiae bub3 mutant strain, at 50.0 µM, hits give high values
Method in brief: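 Mutant yeast screening strain plus compound; vehicle-treated cultures serve as the 0% inhibition reference.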

[6] = NCI Yeast Anticancer Drug Screen. Data for the mlh1 rad18 strain (AID 175); conditions: S. cerevisiae mlh1 rad18 strain growth inhibition; at 50.0 µM; hits give high values
Method in brief: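 A repair-deficient yeast strain is exposed to test compound, and growth is scored relative to vehicle-treated controls.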

Measured: growth inhibition

Cc1ccc(C2(C)CC/C(=N/N=C3/CCC(C)(c4ccc(C)c(C)c4)c4cc(C)c(C)cc43)c3cc(C)c(C)cc32)cc1C (centres undefined)
inactive: [1] -17% | [2] -13.8% | [3] -27.9% | [4] -40.6% | [5] -11.4% | [6] -12.4%

CC(=O)NC(CCCCNC(=O)N(C)N=O)C(=O)NCc1ccccc1 (centres undefined)
inactive: [1] -41.1% | [2] -17.6% | [3] -12.2% | [4] -4.3% | [5] -26.8% | [6] -12.8%

CCCC(C)C(C)O (centres undefined)
inactive: [1] -21.4% | [2] -45.6% | [3] 0.15% | [4] -11.1% | [5] -24.1% | [6] -14.8%

CCC(c1ccc(OC)cc1)c1cc2c(cc1OCC(=O)O)OCO2 (centres undefined)
inactive: [1] 36.6% | [2] 55.2% | [3] 57.1% | [4] 53.9% | [5] 44.5% | [6] 65.5%

COc1ccc2c(c1)CC1(CC2)NCC(=O)NC1=O (centres undefined)
inactive: [1] 7.9% | [2] 15.6% | [3] -11.8% | [4] -2% | [5] 5.8% | [6] 12.4%

CCOC(=O)c1ccc(N(C=O)CCC(OCC)OCC)cc1
inactive: [1] -2.25% | [2] -5.75% | [3] 4.35% | [4] -49.4% | [5] 17.9% | [6] -0.3%

CCCCc1c(O)c2c(=O)n(C)c(=O)n3c4ccccc4n(c1=O)c23
inactive: [1] -1.55% | [2] -9.7% | [3] -1% | [4] -22.1% | [5] -0.3% | [6] 10.8%

O=C1CC(C(=O)O)Cc2c(Br)ccc(O)c21 (centres undefined)
inactive: [1] 20.8% | [2] 13.8% | [3] -22.5% | [4] -3.6% | [5] -34% | [6] -44.4%

Cc1ccc(S(=O)(=O)NNCCC#N)cc1
inactive: [1] -5% | [2] 6.05% | [3] -4.35% | [4] -0.15% | [5] -4.9% | [6] 7.75%

O=C(O)/C=C\C(=O)Nc1ccc(N=Nc2ccccc2)cc1
inactive: [1] -34.6% | [2] -39.9% | [3] -7.95% | [4] -3.65% | [5] -18.8% | [6] -2.9%

COC1C(=O)c2ccccc2N1C(C)=O (centres undefined)
inactive: [1] 7.85% | [2] -2.25% | [3] -7.6% | [4] -18.2% | [5] -6.85% | [6] 1.15%

O=c1[nH]cc(NCCc2ccccc2)c(=O)[nH]1
inactive: [1] 0.75% | [2] -4% | [3] -17.4% | [4] -50.9% | [5] 7.4% | [6] 1.6%

On1c(-c2ccccc2)c(-c2c(-c3ccccc3)n(O)c3ccccc23)c2ccccc21
inactive: [1] 0% | [2] 6.45% | [3] -4.9% | [4] -24.2% | [5] -7.6% | [6] 15.8%

O=[N+]([O-])C(C=Nc1ccccc1)C=Nc1ccccc1 (centres undefined)
inactive: [1] 6.35% | [2] -23% | [3] -2.85% | [4] -2.25% | [5] -13.4% | [6] 0.45%

COc1ccccc1N1C(=O)C2c3[nH]c4ccccc4c3C3CCC(C(C)(C)C)CC3C2C1=O (centres undefined)
inactive: [1] 17.8% | [2] -11.3% | [3] -4.2% | [4] -12.2% | [5] -16.2% | [6] 5.5%

CCOC(=S)SCc1ccc([N+](=O)[O-])cc1
inactive: [1] 69.8% | [2] 18.4% | [3] 27.8% | [4] 18.6% | [5] 43% | [6] 16.9%

COc1ccc(C(=O)NC(=S)Nc2cccc([N+](=O)[O-])c2)cc1
inactive: [1] -7.3% | [2] 29.9% | [3] 35.5% | [4] -21.6% | [5] 24.6% | [6] 27.7%

c1ccc(CSCCc2ccncc2)cc1
inactive: [1] 16.4% | [2] -13.6% | [3] -21.1% | [4] -3.2% | [5] -3.55% | [6] 20.2%

COC1(OC)C(c2ccc(Cl)cc2)C(C#N)(C#N)C1(OC)OC (centres undefined)
inactive: [1] -7.25% | [2] -13.2% | [3] -14.2% | [4] -48.4% | [5] -1.15% | [6] -7.45%

COC(=O)C1=C(C(=O)OC)SC(=CC#CC=C2SC(C(=O)OC)=C(C(=O)OC)S2)S1
inactive: [1] 9.5% | [2] -3.35% | [3] 9.45% | [4] -59.7% | [5] -12.8% | [6] 1.6%

Cc1cc(=O)c2c(=O)n(-c3ccccc3)[nH]c2[nH]1
inactive: [1] -34.7% | [2] -13.1% | [3] -11.2% | [4] -27.2% | [5] -13.4% | [6] -6.35%

COC(=O)CCSC(=S)NCc1ccccc1
inactive: [1] -14.4% | [2] -30.1% | [3] -20% | [4] -222% | [5] -3.45% | [6] -12.7%

O=C(CCl)OC1CCCCC1C1CCCCC1 (centres undefined)
inactive: [1] 22.7% | [2] 12.8% | [3] 39.3% | [4] -1.5% | [5] 32% | [6] 39.6%

CCCCCCCCCCCCCC/C=N/Nc1ccc([N+](=O)[O-])cc1[N+](=O)[O-]
inactive: [1] 21.3% | [2] 24% | [3] 13.5% | [4] 6.25% | [5] -2% | [6] 22.8%

CN(C)/C=N/c1cc(=O)n(C)c(=O)n1C
inactive: [1] 48.2% | [2] 13.4% | [3] 1.85% | [4] 2.9% | [5] -18.1% | [6] -16.4%

CC(=O)OCC12CCC(C)=CC1O[C@H]1[C@@H](OC(C)=O)[C@H](OC(C)=O)[C@]2(C)[C@@]12CO2 (some centres undefined)
inactive: [1] 24.6% | [2] -17.4% | [3] -19.6% | [4] 42.4% | [5] -14.6% | [6] 30.9%

Cc1ccc(NC(=S)NC(=O)c2cccc([N+](=O)[O-])c2)cc1C
inactive: [1] 1.8% | [2] 15.5% | [3] 14.5% | [4] -26.7% | [5] 0.6% | [6] 11.7%

COc1ccc2c(c1)c1ccc3c(c1n2C)C(=O)C=CC3=O
inactive: [1] 8.4% | [2] -1.6% | [3] 43% | [4] 11% | [5] 4.8% | [6] 15.7%

COc1cc(NC(C)=O)c2nccnc2c1
inactive: [1] -16.4% | [2] -21.6% | [3] 0.1% | [4] -20.6% | [5] -0.95% | [6] -14.2%

COc1nn(C)c(=O)c2cccnc12
inactive: [1] -2.05% | [2] 7.6% | [3] -3.1% | [4] -6.25% | [5] 12.6% | [6] 1.2%

c1csc(C2Nc3ccccc3N2)c1
inactive: [1] 17.6% | [2] -4.1% | [3] 25.6% | [4] 15.2% | [5] 0.5% | [6] 20.4%

CCN(Cc1ccccc1)c1ccccc1C
inactive: [1] 12% | [2] -6.85% | [3] 10.8% | [4] 0% | [5] 7.65% | [6] 1.45%

O=c1sccc2ccccc12
inactive: [1] 28.1% | [2] 25.4% | [3] 2.5% | [4] 9.4% | [5] 10.3% | [6] 1.35%

O=C(O)c1[nH]c(=O)[nH]c(=O)c1C(=O)O
inactive: [1] -20.6% | [2] 0.55% | [3] -15.1% | [4] 18.8% | [5] -17.6% | [6] -15%

Cc1cccc(NC(=O)Nc2cccc(C)c2)c1
inactive: [1] -3.75% | [2] -2.95% | [3] -2% | [4] -25.9% | [5] -22.1% | [6] -18.2%

OCCN(CCO)c1ncnc2c1ncn2Cc1ccccc1
inactive: [1] -7.15% | [2] -7.5% | [3] -7.05% | [4] -42.2% | [5] 8.15% | [6] -20.2%

Oc1nc(-c2ccccc2)sc1-c1ccccc1
inactive: [1] -6.05% | [2] 16.9% | [3] -0.5% | [4] -24% | [5] -10.7% | [6] -9.15%

Oc1ccc2nccnc2c1
inactive: [1] 10.1% | [2] 1.6% | [3] 10.2% | [4] -1.6% | [5] 3.6% | [6] 13.1%

CC1(C)C(CCO)CC1CCO (centres undefined)
inactive: [1] 2.25% | [2] -2.5% | [3] -1.45% | [4] -0.45% | [5] 0.4% | [6] -7.5%
